The record followed here is PubChem BioAssay (NCATS).

Test [1] is described as follows: OV-SAHO Cancer Cell Toxicity qHTS against the NCATS CANVASS Library (AID 1347348). Also: series mostly up to about 38 µM; nearly all actives have a fitted effect of over 55% in size. The method in brief:
(§1)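 Bortezomib titration and single-dose wells served as plate controls. Test compounds, 11 points, acted on 1000 cells/well for 72 h at 37 degrees C; CellTiter-Glo luminescence quantified remaining viable cells.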

Test [2] in a line: A2780 Cisplatin Sensitive Ovarian Cancer Cell Toxicity qHTS against the NCATS CANVASS Library (AID 1347353). Also: nearly all actives have a fitted effect of over 60% in size. Also: potency is read from the fitted curve at half-maximal effect. An outline of the steps: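 Cells are plated at 750 per well and rest for 4 hours. Compounds are added across eleven concentrations, and incubated 72 hours before ATP is quantified by luminescence.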
A short description of test [3]: HEK293 24hr Apoptosis Induction qHTS against the NCATS CANVASS Library (AID 1347359). An outline of the steps: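 HEK293 cells (500/well, DMEM + 10% FBS) were exposed to compounds in an 11-point series for 24 hours at 37 degrees C, then caspase-3/7 activity was read by Caspase-Glo DEVD luciferase luminescence after 15 min.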
Test [4] can be described thus: SDT Cancer Cell Toxicity qHTS against the NCATS CANVASS Library (AID 1347365). Also: nearly all actives have a fitted effect of over 60% in size. Also: potency is read from the fitted curve at half-maximal effect. The method in brief: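 Cytotoxicity is measured from cellular ATP: compounds in an 11-point concentration series are pinned onto SDT cells, incubated 72 hr at 37C, then CellTiterGlo is added and luminescence read.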
Test [5] in a line: KB-3-1 Cancer Cell Toxicity qHTS against the NCATS CANVASS Library (AID 1347366). Also: nearly all actives have a fitted effect of over 75% in size. Also: potency is read from the fitted curve at half-maximal effect. An outline of the steps: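 Seed KB-3-1 cells at 500/well in DMEM with 10% FBS, add compounds, incubate 72 hr at 37C and 5% CO2, then add CellTiter-Glo and read luminescence after 10 minutes.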
The nature of test [6]: G06 Cancer Cell Toxicity qHTS against the NCATS CANVASS Library (AID 1347368). Also: nearly all actives have a fitted effect of over 60% in size. Also: potency is read from the fitted curve at half-maximal effect. An outline of the steps:
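Cells were plated at 500 per well, then compounds were added over an 11-point range. After 72 hr at 37C, CellTiterGlo was added and luminescence measured as ATP content.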

The nature of test [7]: DH5-alpha competent E. coli microbial cell viability qHTS against the NCATS CANVASS Library (AID 1347377). As to conditions: outcome: dose series up to 46.1 µM unless noted. An outline of the steps:
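Bacteria were dispensed at 0.2 OD, then compounds were pin-transferred. Plates were incubated overnight at 37C, after which BacTiter-Glo was added and luminescence measured 20 min later.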

Test [8] is described as follows: qHTS for H2AX Agonists against the NCATS CANVASS Library (AID 1347378).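 Also: phospho-H2AX S139 level in CHO-K1 lysates by TR-FRET emission ratio.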 The method in brief:
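Following overnight seeding, CHO-K1 cells are incubated with a concentration series of compound for 3 hr at 37C (final DMSO 0.76%). Cells are then lysed, detection antibodies added, and emission ratio 665/620 nm recorded after 24 hr at room temperature.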

Test [9] can be described thus: Inflammasome Signaling qHTS Counterscreen: IL-1-beta AlphaLISA counterscreen against the NCATS CANVASS Library (AID 1347381).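 Also: cell-free check with purified IL-1β in medium and no THP-1 cells; series mostly up to about 57 µM.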 An outline of the steps: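 Purified IL-1-beta (4 pg/well) + compound, 11-pt conc. series; acceptor beads 6 ug/mL + biotin-Ab 0.6 nM final, 1 h RT; SA-donor 24 ug/ml final, 30 min dark RT; read ex 680/em 615.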
The nature of test [10]: qHTS assay for small molecule disruptors of mitochondrial membrane potential screened against the NCATS CANVASS Library (AID 1347389). Also: nearly all actives have a fitted effect of over 60% in size. Also: potency is read from the fitted curve at half-maximal effect. The method in brief: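 Mitochondrial depolarization in HepG2 cells is scored as a falling aggregate-to-monomer fluorescence ratio after 1 hr compound exposure and 30 min staining with Mito-MPS dye at 37C, each compound tested as an 11-point titration.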

The nature of test [11]: qHTS for inhibitors of ER calcium dysfunction: SERCaMP assay screened against the NCATS CANVASS Library (AID 1347393). Also: nearly all actives have a fitted effect of over 40% in size. Also: potency is read from the fitted curve at half-maximal effect. An outline of the steps: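 qHTS in SH-SY5Y reporter cells: 16 h compound pretreatment, 4 h thapsigargin, then secreted Gaussia luciferase measured by luminescence.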
Test [12] is described as follows: Redox Reaction Profiling qHTS: Assay Interference Panel against the NCATS CANVASS Library (AID 1347401). An outline of the steps:
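Quantitative HTS over an 11-point series was run in HEPES pH 7.3 with 50 mM NaCl, 200 uM DTT and 5 uM resazurin. Initial and 15-min resorufin fluorescence readings were taken.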

Test [13] is described as follows: SW1088 Cancer Cell Toxicity qHTS against the NCATS CANVASS Library (AID 1347350). Also: nearly all actives have a fitted effect of over 75% in size. Also: potency is read from the fitted curve at half-maximal effect. The method in brief: as §1
A short description of test [14]: U-118MG Cancer Cell Toxicity qHTS against the NCATS CANVASS Library (AID 1347351). Also: series mostly up to about 38 µM. An outline of the steps: as §1
A short description of test [15]: UWB1.289-WTBRCA1 Cancer Cell Toxicity qHTS against the NCATS CANVASS Library (AID 1347354). The method in brief: (§2)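 First, 1000 cells go into each well and rest for 4 hours. Next, an 11-point dilution range is pinned in. Plates then incubate 72 hours before CellTiter-Glo addition and luminescence reading.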
A short description of test [16]: Vero-766 cells viability qHTS against the NCATS CANVASS Library: Counterscreen for Zika virus inhibition assay (AID 1347394). An outline of the steps:
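This cytotoxicity counterscreen uses African green monkey Vero 766 cells in the absence of Zika virus. Compounds are incubated with cells for 72 h, and ATP-based luminescence reports viability.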

A short description of test [17]: OV-KATE Cancer Cell Toxicity qHTS against the NCATS CANVASS Library (AID 1347345). An outline of the steps: as §1
Test [18] can be described thus: Panc-1005 Cancer Cell Toxicity qHTS against the NCATS CANVASS Library (AID 1347349). An outline of the steps:
as §1

A short description of test [19]: COV-362 Cancer Cell Toxicity qHTS against the NCATS CANVASS Library (AID 1347352). Also: series mostly up to about 38 µM. An outline of the steps:
as §2

Test [20] can be described thus: qHTS for ATAD5 Agonist screened against the NCATS CANVASS Library (AID 1347367).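 Also: luciferase reporter driven by ATAD5 which rises upon DNA damage.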 An outline of the steps:
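Step one plated reporter cells and let them acclimate 5hr. Step two pinned compounds with MMS as positive and 0.46% DMSO as negative control. After 16hr incubation, fluorescence viability then luminescence were read.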

Values without a mark were called inactive. Inconclusive results are not listed. Active and inactive are the calls of the source. Calls follow the shape of the dose curve; as a rule, active = well fitted curve in the direction sought with a large enough effect; inconclusive = small, poorly fitted or top-dose-only effect, or another doubt; inactive = no such curve, though single readings can be large; an effect the other way counts as inactive or inconclusive.

Take `COc1cc([C@@H]2c3cc4c(cc3C[C@@]3(O[C@@H]5O[C@H](CO)[C@@H](O)[C@H](O)[C@H]5O)COC(=O)[C@H]23)OCO4)cc(OC)c1OC`: the Potency entry in test [1], in test [3], in [8], in test [10], in [11] and in test [12] was “inactive” throughout. Also, the Potency in [2] was 0.0372 µM (active); in test [4], 0.0418 µM (active); in test [5] it was 0.0372 µM (active); in [6] it was 0.0418 µM (active). In addition, the result in test [7] and in [9] was inactive.
Consider `CC(C)=CCC/C(C)=C/Cc1cc([C@@H]2CC(=O)c3c(cc(O)c(CC=C(C)C)c3O)O2)ccc1O`, for which the values for the Potency in test [13], in [10] and in test [11] were 14.9 µM (active), 23.4 µM (active) and 38.4 µM (active), respectively. Moreover, the Potency entry in test [14], in [2], in test [15], in [3], in test [4] and in test [5] was “inactive” each time. Further, the Potency result in test [6], in test [8], in test [16] and in test [12] was “inactive” in each case. In addition, the outcome in test [7] and in test [9] was inactive.
As for `CN1CC[C@]23c4ccccc4N[C@H]1[C@]21CCN(C)[C@H]3Nc2ccccc21`, the Potency entry in test [17], in [1], in [18], in test [13], in test [14] and in [19] was “inactive” throughout. For the same compound, the Potency result in [2], in test [15], in test [3], in test [4], in [5] and in test [20] was “inactive” each time. The Potency entry in [6], in test [8], in [10], in test [11], in test [16] and in test [12] was “inactive” each time. Besides, the result in test [7] and in [9] was inactive.
With `COC(=O)C1=C[C@]23C[C@@H](C)CC[C@@H]2[C@@]2(C)CC[C@@H](C(C)C)[C@@](O)(O3)[C@@H]12`, the Potency entry in [18], in test [14], in test [20], in test [6], in [8] and in test [10] was “inactive” each time. Further, the Potency result in test [16] and in [12] was “inactive” in each case. Besides, in [9], the compound was classed as inactive. Moreover, in [11], the Potency is 34.3 µM (active).
On to `CO[C@H]1/C=C/CCCCC(=O)O[C@@H](/C(C)=C/[C@H](C)C(=O)C[C@H](O)CC2CC(=O)NC(=O)C2)[C@@H](C)C1`, for which the Potency entry in test [13], in test [3], in test [20], in [8], in test [10] and in test [11] was “inactive” in each case. The Potency entry in [16] is “inactive”. In addition, the Potency in [2] is 4.69 µM (active); in [4] it was 4.69 µM (active); in test [6], 5.26 µM (active). In addition, the result in [7] and in test [9] was inactive.
Turning to `CN1CC[C@@]23c4ccccc4N[C@@H]1[C@@]21CCN(C)[C@@H]3Nc2ccccc21`, the Potency result in test [17], in test [1], in test [18], in test [13], in test [14] and in test [19] was “inactive” in each case. Also, the Potency entry in test [2], in test [15], in test [3], in test [4], in test [8] and in test [10] was “inactive” each time. Also, the Potency entry in test [16] and in [12] was “inactive” in each case. The compound was classed as inactive in test [7].
Consider `O=Cc1ccc2n1C[C@]1(C[C@H](O)[C@@H](CO)O1)OC2`, for which the Potency result in test [17], in test [1], in test [18], in test [13], in test [14] and in test [19] was “inactive” throughout. The Potency entry in [2], in test [15], in test [4], in [5], in [6] and in test [8] was “inactive” throughout. Also, the Potency result in test [10], in test [11], in test [16] and in test [12] was “inactive” throughout. The compound was classed as inactive in test [7].
